Six1-Eya2 inh: Six1/Eya2 interaction inhibition; activity change, % (concentration not given with the values); AlphaScreen GST-Six1/His-Eya2 binding, biochemical; active compounds read low; AID 651725; Q15475+O00167; actives 0.56% (n = 360,000)
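GST-Six1 + His-Eya2 (5X stock: 250/500 nM); Tris pH 8.0, 300 mM NaCl, 0.05% BSA, 0.02% Tween 20; GSH donor/Ni acceptor beads; 1 h 37 °C dark; AlphaScreen readout.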
CtBP-E1A blk: blocks the CtBP interaction with E1A; AlphaScreen GST-E1A/His-CtBP binding, 1536-well; active compounds read low; actives 0.49% (n = 340,000); activity change, % (no concentration beside the values)
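In 5 uL wells, 23 nL compound meets equimolar GST-E1A and His-CtBP (5X stock 125 nM each) for 2 h, 37 °C. Beads (5X, 50 ug/mL) then 1 h, 37 °C, dark.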
PI5P4Ka inh: PI5P4K alpha (human) kinase inhibition; PI5P4Kalpha enzyme, ADP-Glo luminescence, 60 min; active compounds read low; max response, %; actives 1.2% (n = 330,000); active = max response of -50% or lower; inconclusive = between -30% and -50%; inactive = -30% or higher; also: value at the top dose of about 77 µM
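Enzyme plus substrate dispensed, test compounds pinned in, then ATP (5 microM final) added. After 60 min at RT, ADP-Glo reagent 1 for 45 min and reagent 2 for 30 min preceded luminescence imaging.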
pAkt inh: Akt phosphorylation inhibition; actives 0.32% (n = 360,000); activity change, % for hits at 50 µM; AID 651550; Neuro2A IGF-stimulated pAkt S473 HTRF, 20 min; active compounds read low; in the data active = activity change below about -80%; inconclusive = mostly about -51% to -80%
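Neuro2A cells in DMEM with 0.5% FBS, overnight at 37 deg C, given compound at single 50 µM final, then IGF (6 nM final) for 20 min at 37 deg C. Lysed; phospho-Akt Ser473 by HTRF after 24 h, 665/615 ratio.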
PI4K2A block: inhibitors of human PI4K2A | purified PI4K2A, ADP-Glo luminescence, 1 h; active compounds read low | activity change, negative = inhibition, % at 76.9 µM | actives 0.13% (n = 420,000) | AID 1346378; in the data active = activity change below about -50%; inconclusive = mostly about -30% to -49%
Target sequence (Q9BTU6 whole entry, looked up): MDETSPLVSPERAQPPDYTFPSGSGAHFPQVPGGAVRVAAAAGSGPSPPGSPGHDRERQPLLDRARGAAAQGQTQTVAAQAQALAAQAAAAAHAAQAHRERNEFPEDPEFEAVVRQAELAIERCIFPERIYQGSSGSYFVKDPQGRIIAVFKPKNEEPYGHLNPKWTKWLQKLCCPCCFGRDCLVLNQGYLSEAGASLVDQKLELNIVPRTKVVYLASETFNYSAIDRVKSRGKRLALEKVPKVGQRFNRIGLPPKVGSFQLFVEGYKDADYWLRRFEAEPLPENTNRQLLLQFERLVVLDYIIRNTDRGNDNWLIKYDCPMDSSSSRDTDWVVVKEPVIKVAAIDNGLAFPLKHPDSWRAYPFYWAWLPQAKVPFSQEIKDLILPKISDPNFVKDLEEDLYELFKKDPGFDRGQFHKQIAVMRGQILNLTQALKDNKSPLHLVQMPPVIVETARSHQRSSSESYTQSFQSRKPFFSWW
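PI4K2A activity was measured by ADP-Glo luminescence: enzyme (4 ug/mL stock) and phosphatidylinositol (1.2 mM stock) in Tris pH 7.5/MgCl2/EGTA/Triton X-100 buffer were reacted with ATP (300 microM stock) for one hour at ambient temperature.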
Each line names hits and unclear results; the compound was inactive in the other large screens; ! = not active in a repeat. Compounds with a hit are over-represented: about 1.8% of the library has one in this group of screens. Rule as the data show it, unless noted: active = activity change below about -65%; inconclusive = mostly about -30% to -63%; inactive = weaker than that.

COc1cc(NC(=O)CN2CCC(C(N)=O)(N3CCCCC3)CC2)c(OC)cc1Cl	none
C[C@@H]1C=C[C@](Cc2ccccc2)(C(=O)NCCc2c[nH]c3ccccc23)N1C(=O)c1ccccc1	none
Cc1ccc(-n2cccc2/C=C2/C(=N)N3C(=NC2=O)SN=C3S(C)(=O)=O)cc1Cl	PI5P4Ka inh -74
Cc1nn(C)c(C)c1S(=O)(=O)N1CCCC(C(=O)N2CCN(c3ccc(Cl)cc3)CC2)C1 (configuration not stated)	pAkt inh -107.1%
CCOC(=O)c1ccc2nc(C)c3c(c2c1)OC(C)C3 (configuration not stated)	none
COc1cc(/C=C/[N+](=O)[O-])ccc1OC(=O)c1cc2ccccc2oc1=O	PI5P4Ka inh -61
Cc1cc(NS(=O)(=O)c2ccc(NC(=O)CSc3nc4sc(C(=O)O)c(C)c4c(=O)[nH]3)cc2)no1	PI5P4Ka inh -81
O=C(NCCc1ccncc1)C12CC3CC(CC(C3)C1)C2	none (no result: PI5P4Ka inh)
O=C(N/N=C/C(Cl)=C/c1ccccc1)c1cnccn1	Six1-Eya2 inh inconclusive, CtBP-E1A blk -92
COc1ccc2c(c1)CC/C(=C\Nc1ccc3c(c1)OCO3)C2=O	none (no result: PI5P4Ka inh)
COc1cccc(/C=N/NC(=O)c2ccoc2C)c1O	Six1-Eya2 inh -74, CtBP-E1A blk -92, PI4K2A block inconclusive
O=c1oc2cc(OCc3c(F)cccc3Cl)ccc2cc1-c1ccccn1	none
O=C(Nc1c(F)cccc1F)c1cnc(N2CCN(c3ccccn3)CC2)c2ccccc12	none
COc1ccc(CNc2ccc(C)c(C)c2)c(OC)c1OC	Six1-Eya2 inh inconclusive, CtBP-E1A blk inconclusive
O=C(O)c1cc2cccc(S(=O)(=O)N3CCOCC3)c2cc1O	PI5P4Ka inh -73
CC1CCN(C(=O)c2[nH]cnc2C(=O)N(C)Cc2ccccc2)CC1	none
CCOC(=O)c1ccc(NC(=O)C2CCCN(S(=O)(=O)c3cnc[nH]3)C2)cc1 (configuration not stated)	none
C[C@@H]1CN([C@H](C)CO)C(=O)CCCn2cc(nn2)CO[C@H]1CN(C)S(=O)(=O)c1cccs1	none
COCCCNC(=O)c1c(-c2ccccc2)noc1C	none (no result: pAkt inh)
O=C(/C=C/c1cccs1)NC(=S)NNC(=O)c1ccccc1O	Six1-Eya2 inh -75.7, CtBP-E1A blk -94.1
Cn1c(Sc2ccc(C(=O)O)cc2[N+](=O)[O-])nnc1-c1ccccc1	PI5P4Ka inh -77
COc1ccc(F)cc1S(=O)(=O)NC1CC(C)(C)NC(C)(C)C1	pAkt inh -112%
N=C1/C(=C\c2ccc(OC(=O)c3ccccc3)cc2)C(=O)N=C2SC(N3CCOCC3)=NN12	PI5P4Ka inh inconclusive
O=C(Nc1ccccc1)Nc1ccc(C(=O)N2CCCC2)cc1	PI4K2A block -62.3
Cc1ccccc1COC(=O)CCCC1=NS(=O)(=O)c2ccccc2N1	none
CCOC(=O)N1CCN(c2nc(SC)nc3sc4c(c23)CC(C)(C)OC4)CC1	pAkt inh -86%
CCN(CC)c1ccc(/C=N/NC(=O)c2c(Cl)cnn2C)c(O)c1	Six1-Eya2 inh -90, CtBP-E1A blk -91
COc1ccc(CCn2c(C)cc(C(=O)COC(=O)c3ccc(NC(=O)CC#N)cc3)c2C)cc1	PI5P4Ka inh -50
CCC(=O)NC1=C(Cl)C(=O)C(NC(=O)CC)=C(Cl)C1=O	PI5P4Ka inh -81, PI4K2A block inconclusive (no result: CtBP-E1A blk)
C/C(=N\NC(=O)c1cccc(Br)c1)c1ccccn1	Six1-Eya2 inh -90
CC(=O)CC1c2cc(F)ccc2C=C(c2ccsc2)N1c1ccc(-c2cccnc2)cc1 (configuration not stated)	none
CCCc1oc2c(c(=O)c1CC)C(=O)CC(C)(C)C2	none (no result: PI5P4Ka inh)
Cc1cc(C)n(Cc2ccc(C(=O)O)cc2)n1	none (no result: PI5P4Ka inh)
CC1CCCCC1NC(=O)COC(=O)c1c2c(nc3ccccc13)/C(=C/c1ccco1)CC2 (configuration not stated)	Six1-Eya2 inh inconclusive, PI5P4Ka inh -83, PI4K2A block inconclusive
COCc1cc(CN2CCCC2)c(O)c2ncccc12	Six1-Eya2 inh -91, CtBP-E1A blk -94 (no result: PI5P4Ka inh)
O=C(CCN1CCOCC1)N/N=C/c1cc([N+](=O)[O-])ccc1OC(F)F	none
Cc1ccc2nc(NC(=O)COC(=O)c3ccco3)sc2c1	none (no result: pAkt inh)
Cc1c(C(=O)Nc2nc(-c3ccccn3)cs2)oc2ccccc12	Six1-Eya2 inh -73, CtBP-E1A blk -86, PI5P4Ka inh -59
CCOC(=O)c1c(/N=C/c2cccc([N+](=O)[O-])c2O)sc(C)c1C	PI5P4Ka inh -69
CCN1CCN(C(=S)c2ccc(Cl)cc2)CC1	PI5P4Ka inh inconclusive, pAkt inh -114.9%
COc1cccc(/C=N/NC(=O)C(=O)NCc2ccco2)c1O	Six1-Eya2 inh -89, CtBP-E1A blk -97 (no result: PI5P4Ka inh)
Cc1cc2nc3c(=O)[nH]c(=O)[nH]c3nc2c([N+](=O)[O-])c1N	Six1-Eya2 inh -84, CtBP-E1A blk -82, PI5P4Ka inh -76
COc1ccc(NS(=O)(=O)c2cccs2)cc1S(=O)(=O)N1CCOCC1	none
Cc1cc(/C=C2/NC(=O)N(Cc3ccccc3F)C2=O)c(C)n1C	none
COc1ccc(C(=O)C(C)[n+]2ccc(-c3nnc4n3CCCCC4)cc2)cc1 (configuration not stated)	none
O=C(O)CC1S/C(=N/N=C/c2ccc(-c3ccc(Cl)cc3[N+](=O)[O-])o2)NC1=O (configuration not stated)	PI5P4Ka inh -52.4
CN(C)c1ccc(N=c2sc3ccccc3n2C)cc1	Six1-Eya2 inh -84 (no result: PI5P4Ka inh)
O=C(OCc1cccc(C(F)(F)F)c1)c1ccc(-c2nnn(Cc3ccc(F)cc3)n2)cc1	none (no result: Six1-Eya2 inh, CtBP-E1A blk, PI5P4Ka inh, pAkt inh)
Cc1ccc(S(=O)(=O)/N=C(\Nc2cccc(C)c2)Nc2nc(C)cc(C)n2)cc1	none
CCOC(=O)c1ccc(NS(=O)(=O)c2ccc(-c3coc(C)n3)cc2)cc1	none
COc1cc2c(cc1OC)C(=O)CC2	none (no result: Six1-Eya2 inh, CtBP-E1A blk, PI5P4Ka inh, pAkt inh)
COCCN1Cc2cccc(C(=O)Nc3ccc(C)c(C)c3)c2C1=O	Six1-Eya2 inh -74, CtBP-E1A blk -79
S=c1[nH]c2ccc(Cl)cc2[nH]1	PI5P4Ka inh inconclusive
CC(=O)C(Sc1nn(C)c(=S)s1)C(=O)Nc1ccccc1 (configuration not stated)	PI5P4Ka inh -83
C[C@H](Cc1ccc(O)c(O)c1)[C@@H](C)Cc1ccc(O)c(O)c1	none (no result: Six1-Eya2 inh, CtBP-E1A blk, PI5P4Ka inh, pAkt inh)
COc1cc(/C=C/C(=O)OCC(=O)N2CCN(S(=O)(=O)c3ccc(C)cc3C)CC2)ccc1OC(F)F	CtBP-E1A blk -86
CN(Cc1ccccc1)c1nc2c(c(=O)[nH]c(=O)n2C)n1CCOc1ccccc1	pAkt inh -124.2%
CCCN1C=CC(=C2C(=O)c3ccccc3C2=O)C=C1	PI4K2A block -54 (no result: PI5P4Ka inh)
COc1cc(CN2CCNC(=O)C2CC(=O)N2CCCN(C(C)=O)CC2)cc(OC)c1 (configuration not stated)	none
COc1ccc(NC(=O)CCC(=O)c2ccc(-c3ccccc3)cc2)cc1	none
c1cncc(-c2nc(NCCCn3ccnc3)c3ccccc3n2)c1	Six1-Eya2 inh -73
CCOC(=O)SC1=N/C(=C\c2ccc(N(C)C)cc2)C(=O)S1	none (no result: PI5P4Ka inh)
